Data as given in PubChem BioAssay AID488975 (Johns Hopkins Ion Channel Center, 2010).
Among all 310,000 compounds or so, about 2,600 (0.84%) were called active.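 The calls were made as follows: active = B-score over 3 SD under the library average, and starting fluorescence ratio not unusually high; inactive = the rest.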 Shown is part of a subset that was picked to be rich in actives. Where a structure was tested more than once in an assay, its records may differ in their call.

Target: High affinity choline transporter 1 (Homo sapiens) (UniProt Q9GZV3)
Assay: inhibits the human high affinity choline transporter (AID 488975);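 as to B-score: choline stimulus applied at its EC90 after an EC20 pre-addition; B-score computed on integrated fluorescence ratio after choline addition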
Settings: CHT-expressing cells, membrane potential dye, choline response, at 10 µM; stronger effect = lower value

Chain of High affinity choline transporter 1 (Homo sapiens) (Q9GZV3 whole entry, looked up): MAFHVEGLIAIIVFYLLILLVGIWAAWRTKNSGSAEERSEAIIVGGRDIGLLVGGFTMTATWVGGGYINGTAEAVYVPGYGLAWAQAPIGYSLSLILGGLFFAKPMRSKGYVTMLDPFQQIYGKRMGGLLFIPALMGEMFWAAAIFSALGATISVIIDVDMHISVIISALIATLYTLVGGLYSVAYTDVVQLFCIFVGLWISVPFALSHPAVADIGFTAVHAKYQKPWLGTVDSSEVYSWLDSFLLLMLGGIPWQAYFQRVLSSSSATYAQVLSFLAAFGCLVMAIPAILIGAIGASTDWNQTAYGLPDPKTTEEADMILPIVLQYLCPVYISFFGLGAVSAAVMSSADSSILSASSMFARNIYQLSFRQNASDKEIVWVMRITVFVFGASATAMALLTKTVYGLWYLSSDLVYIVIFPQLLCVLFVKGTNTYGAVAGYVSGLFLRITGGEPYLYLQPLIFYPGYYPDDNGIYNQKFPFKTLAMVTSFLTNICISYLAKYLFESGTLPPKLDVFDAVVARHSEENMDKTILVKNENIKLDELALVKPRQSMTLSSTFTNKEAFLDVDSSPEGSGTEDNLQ

| Structure (SMILES) | B-score | outcome |
| --- | --- | --- |
| S=C(Nc1cccc(Cl)c1)Nc1ccc2cn[nH]c2c1 | inactive |  |
| O=c1c2ccccc2nnn1CSc1nnnn1-c1ccccc1 | inactive |  |
| N#CC1(NC(=O)COC(=O)CSc2ccc(F)cc2)CCCCC1 | inactive |  |
| Cc1cc(/C=C2/NC(=O)NC2=O)c(C)n1-c1cccnc1 | inactive |  |
| CC1CC(C)(C)CC2(C1)NC(=O)N(CC(=O)Nc1nccs1)C2=O (stereo not given) | inactive |  |
| O=C(c1cccs1)C1C(c2ccc(Br)cc2)NC(=S)NC1(O)C(F)(F)F (stereo not given) | -8.32 (active) |  |
| COc1ccc(NC(=O)c2ccccc2[N+](=O)[O-])cc1OC | inactive |  |
| NC(=O)c1ccc(CN2CCC(Cc3ccccc3)CC2)cc1 | inactive |  |
| Cc1nc2sc3c(c2c(=O)n1NC(=O)CCl)CCCC3 | inactive |  |
| O=S(=O)(c1cccc(-c2cn3ccccc3n2)c1)N1CCCC1 | inactive |  |
| CCCn1c2ccccc2c2cnn(CC(=O)NCCCN3CCCCC3CC)c(=O)c21 (stereo not given) | -7.41 (active) |  |
| Cc1ccc(C)c(C(=O)N2CCC(n3nccc3NC(=O)C3CC3)CC2)c1 | inactive |  |
| Cc1c(C(=O)OC(C)C)sc(NC(=O)c2cccnc2)c1C#N | -5.25 (active) |  |
| COc1ccc2c(c1)O/C(=C\c1ccccc1O)C2=O | inactive |  |
| CCOC(=O)c1c(C)nc2c(c1C)c(=O)oc1ccccc12 | inactive |  |
| CN1CCN(NC(=O)c2ccc(S(=O)(=O)N3CCCCCC3)cc2)CC1 | inactive |  |
| Cc1ccc(N(Cc2ccc(C(=O)Nc3ccccc3C(=O)NCc3ccco3)cc2)S(C)(=O)=O)cc1C | inactive |  |
| CCOCCCN(C)C1CCN(C(=O)c2oc3ccccc3c2NC(=O)Cc2cccc([N+](=O)[O-])c2)CC1 | inactive |  |
| Cc1ccnc(NC(=O)c2ccco2)n1 | inactive |  |
| CC(C)n1c(=S)[nH]c2cc(C(F)(F)F)ccc21 | -8.94 (active) |  |
| O=C(CN1CCOCC1)Nc1cccc([N+](=O)[O-])c1 | inactive |  |
| COC(=O)c1ccc(SCc2ccccc2)nc1 | inactive |  |

| Structure (SMILES) | B-score | outcome |
| --- | --- | --- |
| Cc1cccc(Nc2nc(NCCO)nc(N3CCCC3)n2)c1 | inactive |  |
| CCOC(=O)C1CCN(C(=O)c2oc3ccc(S(=O)(=O)N4CCCCCC4)cc3c2C)CC1 | inactive |  |
| Cc1nc2c(c(C)nn2-c2ccccc2)c(C)c1C | inactive |  |
| Cc1cccnc1NC(=O)c1cccc(S(=O)(=O)N2CCN(c3ccc(F)cc3)CC2)c1 | -6.97 (active) |  |
| Cc1cc(Nc2ccc(Br)cc2)nc2ccccc12 | inactive |  |
| OCC[C@H]1C[C@@H](O)[C@H](O)[C@@]2(OCCc3ccccc32)O1 | inactive |  |
| CCOC(=O)c1cc(C(C)C)sc1NC(=O)COC(=O)c1nccnc1N | inactive |  |
| COc1ccccc1CCNC(=O)C(=O)NCCC1CCCCN1S(=O)(=O)c1cccs1 (stereo not given) | inactive |  |
| CCCn1c(C)cc(/C=C(\C#N)C(=O)OCC(=O)N(C)c2c(N)n(Cc3ccccc3)c(=O)[nH]c2=O)c1C | inactive |  |
| Cc1cccc(CSc2nnc(Cn3c(=O)sc4ccccc43)n2C)c1 | inactive |  |
| C=CCn1c(SCc2ccc(C(=O)NCCO)cc2)nc2ccccc2c1=O | -5.96 (active) |  |
| CCN(C(=O)COC(=O)C1CCN(S(=O)(=O)c2ccc(C)c(C)c2)CC1)C1CCS(=O)(=O)C1 (stereo not given) | inactive |  |
| CC(C)c1ccc(NC(=O)C2CCCN(S(=O)(=O)c3cccnc3)C2)cc1 (stereo not given) | inactive |  |
| Cc1cc(C)n(-c2ccc(Cl)c(C(=O)O)n2)n1 | inactive |  |
| COc1ccc(/C=C2\SC(=S)N(CC(=O)NNC(=O)c3ccncc3)C2=O)cc1 | inactive |  |
| COc1ccc(/C=C2/SC(=O)N(CCCCCC(=O)Nc3ccccc3C(=O)O)C2=S)cc1 | -9.31 (active) |  |
| CC1(C)S[C@@H]2[C@H](N=CN3CCCCCC3)C(=O)N2[C@H]1C(=O)O | inactive |  |
| Cc1cccc(C(=O)NCCCN2CCCC2=O)c1 | inactive |  |
| CC(=O)Nc1nc2c(s1)C(=O)NCC(C)(C)C2 | -5.07 (active) |  |
| Cc1ccc(CNC(=O)C(=O)c2cn(CC(=O)N3CCCC3)c3ccccc23)cc1 | inactive |  |
| C=CCOc1ccc(/C=C/C(=O)OCC(=O)NC(C)c2ccc(F)cc2)cc1 (stereo not given) | inactive |  |
| C/C(=N\Nc1ncc(Cl)cc1Cl)c1cccs1 | inactive |  |

| Structure (SMILES) | B-score | outcome |
| --- | --- | --- |
| Cc1ccccc1N1CC(C(=O)Nc2ccc(S(=O)(=O)N3CCCC3)cc2)CC1=O (stereo not given) | inactive |  |
| Cc1cccc(-c2nc3ccc(C(=O)NCCN4CCN(C)CC4)cc3nc2-c2cccc(C)c2)c1 | -5.67 (active) |  |
| Cc1ccc(C(=O)NC2CCCC(C)C2C)cc1S(=O)(=O)N1CCCCC1 (stereo not given) | -9.32 (active) |  |
| Cc1cc(NS(=O)(=O)c2ccc(NC(=O)c3cccnc3)cc2)nc(C)n1 | inactive |  |
| N=c1c2c(-c3ccccc3)c(-c3ccccc3)n(Cc3ccccc3)c2ncn1CCCO | -9.35 (active) |  |
| CC(Sc1nn(-c2ccc(Cl)cc2)c(=S)s1)C(=O)NCC1CCCO1 (stereo not given) | inactive |  |
| CCCCn1c(=O)c(C(C)=O)c(O)c2ccccc21 | inactive |  |
| CC(=O)N1CCc2c(sc(NC(=O)CCS(=O)(=O)c3ccc(C)cc3)c2C(N)=O)C1 | inactive |  |
| CC(OC(=O)c1ccc(S(=O)(=O)N2CCOCC2)cc1)c1ccccc1 (stereo not given) | inactive |  |
| Cc1ccc(NC(=O)COc2coc(CN3CCc4ccccc4C3)cc2=O)cc1Cl | inactive |  |
| COC(=O)c1ccccc1NC(=O)Cn1nc(C(F)(F)F)c2c1CCC2 | -5.17 (active) |  |
| COc1ccc(N2CCN(C(=O)COC(=O)c3cccc(S(=O)(=O)Nc4ccccc4OC)c3)CC2)cc1 | inactive |  |
| CC1(C)SC2C(NC(=O)COc3ccccc3)C(=O)N2C1C(=O)O (stereo not given) | -6.15 (active) | inactive |
| CCCCn1c(N)c(N(CCC(C)C)C(=O)CC2OC(=O)c3ccccc32)c(=O)[nH]c1=O (stereo not given) | inactive |  |
| Cc1cccc(C)c1-n1c(C)cc(/C=C2\C(=O)NN(c3ccccc3)C2=O)c1C | inactive |  |
| COc1ccc(Cl)cc1NC(=O)CN(C)C(=O)c1cc2ccccc2cc1OC | inactive |  |
| CCn1c(SCC(=O)Nc2ccc(OC)c(OC)c2)nnc1-c1c[nH]c2ccccc12 | inactive |  |
| COc1ccc(CC2c3cc(OC)c(OC)cc3CC[N+]2(C)CCC(=O)OCCCCCOC(=O)CC[N+]2(C)CCc3cc(OC)c(OC)cc3C2Cc2ccc(OC)c(OC)c2)cc1OC (stereo not given) | inactive |  |
| CC(C)n1cnc2c(Nc3cccc(Cl)c3)nc(N(CCO)CCCO)nc21 | -7.57 (active) |  |
| CC(=O)c1c(C)[nH]c(C(=O)COC(=O)CCOc2ccc(C)cc2)c1C | inactive |  |
